According to PubChem BioAssay (NCATS):
Several values for one entry are separate records, joined by “and”; a condition that tells them apart may be missing. Equal values may be shown once. Records with an inconclusive call do not appear. Activity calls are given as the source filed them. Calls follow the shape of the full dose curve.

Assay: qHTS Assay for Lipid Storage Modulators (AID 1519); as to activity change, negative = inhibition: % is scaled to controls: 0 for no effect and ±100 for the full control effect
Conditions: Drosophila S3 cells, BODIPY lipid droplet/cell ratio, laser cytometry, cells loaded with oleic acid
From the text: NIH Molecular Libraries Probe Production Centers Network [MLPCN]
NIH Chemical Genomics Center [NCGC]
Assay Submitter (PI): Beller, Mathias; Max-Planck-Institut fur Biophysikalische Chemie
NCGC Assay Overview: Storing lipids as a reservoir for energy or the anabolism of elementary metabolites is a common feature of probably all cells and is conserved from bacteria to humans. The universal cellular lipid storage organelle is the so-called lipid storage droplet (LD). Although ubiquitous, LDs share a simple structure composed of a hydrophobic core that harbors the storage lipids, which is shielded by a droplet-specific phospholipid monolayer to which proteins are attached. The current model of LD biogenesis involves an incorporation of the lipid core into the membrane leaflets of the endoplasmic reticulum (ER) followed by a subsequent budding-like maturation of a LD, which ultimately pinches off. Once released, LD volume can increase by localized lipogenesis or fusion of existing droplets. Storage lipids are re-mobilized enzymatically by lipase activity. Lipase regulation in the adipocyte is heavily studied and involves multiple components including catecholamine signaling, the LD-associated proteins Perilipin and comparative gene identification-58 (CGI-58) and at least two lipases named hormone sensitive lipase (HSL) and adipocyte triglyceride lipase (ATGL). LD regulation outside of the adipocyte is poorly understood and only few components are known. However, there is an urgent need to learn more about ectopic fat depots as mislocalized storage of lipids, for example in the liver or muscle, is an eminent health problem associated with insulin resistance or the metabolic syndrome. We developed a laser-scanning cytometer assay to enable 1,536-well screening and combined the results of the small molecules screen with an RNAi database based on lipid storage.
NCGC Assay Protocol Summary:
We dispensed 4 uL of cells at 1.25 x 10^6 cells/mL into LoBase Aurora COC 1,536-well plates (black walled, clear bottom) with a bottle-valve solenoid-based dispenser (Aurora) to obtain 5,000 cells/well. Triacsin C (Sigma-Aldrich T-4540), an inhibitor of long-chain fatty acyl CoA synthetase that blocks synthesis of triglycerides, was used as a positive control for lipid under-storage. A total of 23 nL of compound solution of different concentrations were transferred to the assay plates using a Kalypsys pin tool equipped with a 1,536-pin array containing 10-nL slotted pins (FP1S10, 0.457-mm diameter, 50.8 mm long; V&P Scientific). One microliter of oleic acid (400 uM) was added, and the plate was lidded with stainless steel rubber gasket lined lids containing pinholes. […] Fluorescence was detected by excitation of the fluorophores with a 488-nm laser on an Acumen Explorer (TTP Lab Tech). The total intensity in channel 1 (500-530 nm) reflected lipid droplet accumulation. […] The ratio of the total intensity in PMT channel 1 over total intensity of channel 3 was also calculated. Percent activity was computed relative to an internal control (100% inhibited lipid droplet deposition due to the presence of 20 uM Triacsin C), which was added to 32 wells/plate.

[1] = measured here: cell count channel max response
[2] = measured here: lipid channel max response

Row | SMILES | activity change, negative = inhibition (at 25.7 µM (top of the series)) | activity change, negative = inhibition (at 57.5 µM (top of the series)) | max response [1] | max response [2]
1 | CN(C)CC/C=C1\c2ccccc2Sc2ccc(Cl)cc21 | -2% (inactive) | 8.38% (inactive) | -15.8% and 5.25% | -14.2% and 16.4%
2 | CN(C(=O)CN(CCO)CC(=O)N(C)C(C)(C)Cc1ccccc1)C(C)(C)Cc1ccccc1 | -12.5% (inactive) | 4.59% (inactive) | -9.05% and 8.48% | -21.3% and 13.9%
3 | CCN(CC)C(=O)N1CCN(C)CC1 | -0.935% (inactive) | 4.02% (inactive) | -1.64% and 22.2% | 2.25% and 24.5%
4 | Cc1ccnc(NS(=O)(=O)c2ccc(N)cc2)n1 | 2.4% (inactive) | 7.92% (inactive) | -11% and -0.764% | -8.59% and 9.99%
5 | C=C(CC)C(=O)c1ccc(OCC(=O)O)c(Cl)c1Cl | -7.65% (inactive) | 1.41% (inactive) | 5.62% and 9.96% | -2.15% and 13.8%
6 | NCCCC[C@H](N[C@@H](CCc1ccccc1)C(=O)O)C(=O)N1CCC[C@H]1C(=O)O | 0.781% (inactive) | – | 1.7% | 0.636%
7 | CCCCOc1cc(C(=O)NCCN(CC)CC)c2ccccc2n1 | -1.17% (inactive) | 1.92% (inactive) | -8.72% and 19.1% | -8.39% and 23.8%
8 | O=C(O)c1cc2cc(Cc3cccnc3)ccc2o1 | – | 4.53% (inactive) | 9.59% | 18.2%
9 | Oc1c(I)cc(I)c2cccnc12 | – | -2.05% (inactive) | 9.29% | 10.6%
10 | CCN(CCCCOC(=O)c1ccc(OC)c(OC)c1)C(C)Cc1ccc(OC)cc1 (configuration not stated) | – | 3.28% (inactive) | 17.5% | 26.2%
11 | Cc1ccc(C(=O)C(C)CN2CCCCC2)cc1 (configuration not stated) | – | 1.11% (inactive) | 7.21% | 11.2%
12 | CO/N=C1\CN(c2nc3c(cc2F)c(=O)c(C(=O)O)cn3C2CC2)CC1CN (configuration not stated) | – | 8.95% (inactive) | 11% | 24%
